Screens: PubChem BioAssay, National Center for Advancing Translational Sciences (NCATS)
KB-V1 cytotox – kills drug-selected multidrug resistant KB-V1 cells; 400,000 compounds, 3.4% hits; KB-V1 MDR cells viability, CellTiter-Glo, 72 h; Potency, µM (top dose mostly 46.1 µM), most hits filed as cytotoxic; also: % is scaled to controls: 0 for no effect and ±100 for the full control effect; nearly all actives have a fitted effect of over 60% in size
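Drug-selected KB-V1 cells, grown in DMEM lacking phenol red with 10% FBS, receive compound titrations; after three days at 37 degrees C, surviving cell ATP is quantified by CellTiter-Glo luminescence and responses normalized and curve-fitted.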
ELG1 DNA repair – inhibitors of ELG1-dependent DNA repair in HEK293T cells | AID 504467 | Potency, µM (titrated, usually from 46.1 µM), for the others: at the top dose activity change, negative = inhibition, most hits filed as inhibitors | HEK293T ELG1-luciferase reporter, luminescence, 16 h; DNA damage induced by 5-fluorouridine | 330,000 compounds, 2.3% hits; also: % is scaled to controls: 0 for no effect and ±100 for the full control effect; nearly all actives have a fitted effect of over 55% in size
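Overnight (16 hr) co-exposure of 2,000 cells/well to 5-fluorouridine and compound at 37 °C preceded detection. Luciferase was quantified via ONE-Glo luminescence; loss of signal denotes inhibition.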
KB-3-1 cytotox – KB-3-1 parental cell cytotoxicity. KB-3-1 viability, CellTiter-Glo ATP luminescence, 72 h. Potency, µM (series often up to 46.1 µM), actives largely listed as cytotoxic. 400,000 compounds, 1.4% hits. AID 1347075; also: % is scaled to controls: 0 for no effect and ±100 for the full control effect; nearly all actives have a fitted effect of over 60% in size
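KB-3-1 parental drug-naive adenocarcinoma cells in DMEM/10% FBS, incubated 72 h at 37 C with pin-transferred compounds across a concentration series. Viability by CellTiter-Glo luminescence; concentration-response curves fitted after normalization.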
SW480 rereplic – DNA re-replication induction in SW480 cells | SW480 DNA re-replication, Hoechst DNA content imaging, 48 h | Potency, µM (series often up to 46.1 µM), for inactives: top-dose re-replication activation, actives largely listed as activators | 340,000 compounds, 1.8% hits; also: % of control where 0% means no effect; nearly all actives have a fitted effect of over 55% in size
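Image-based read-out: total Hoechst fluorescence of nuclei (405 nm excitation, 500-530 nm emission), with hits raising the fraction of high-intensity nuclei. SW480 colon cells incubated 48 hr with compounds at 37 C.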
MCF10A rereplic – DNA re-replication induction in MCF 10a cells | Potency, µM (top dose mostly 46.1 µM), inactives show at the top dose activity, positive = re-replication, usual class: activators | 350,000 compounds, 2.9% hits | MCF 10A DNA re-replication, Hoechst nuclear intensity, 48 h | AID 624296; also: % of control where 0% means no effect; nearly all actives have a fitted effect of over 50% in size
Starred values were filed as active, the others as inactive; i = inactive; ? = inconclusive; · = no result given; ! = a repeat was not active; [ ] = dose if it differs, or a comment. This is a sample that favours compounds with a hit; in the whole collection about 8.2% have one here. Calls follow the shape of the dose curve; as a rule, active = well fitted curve in the direction sought with a large enough effect; inconclusive = small, poorly fitted or top-dose-only effect, or another doubt; inactive = no such curve, though single readings can be large; an effect the other way counts as inactive or inconclusive. Potency is read from the fitted curve at half-maximal effect.

SMILES	KB-V1 cytotox	ELG1 DNA repair	KB-3-1 cytotox	SW480 rereplic	MCF10A rereplic
CCOc1ccccc1N1CC(c2nc3ccccc3n2CCCOc2ccc(OC)cc2)CC1=O (stereo not drawn)	?	·	i	·	·
CC(=O)c1ccc(N2CCN(C(=S)Nc3cc(C)ccn3)CC2)cc1	i	·	?	·	·
O=C(CCCn1c(=S)[nH]c2cc3c(cc2c1=O)OCO3)N1CCN(c2ncccn2)CC1	?	15µM*	?	-8%	3%
CCOc1ccc(NS(=O)(=O)c2ccc3c(c2)CCCN3C(=O)C2CCC2)cc1	i	·	i	·	·
C#CC[N+](C)(C)CC#Cc1ccc(C)cc1	i	8%	12µM*	-14%	6%
CCOC(=O)c1ccc(NC(=O)CN(C)S(=O)(=O)c2ccc(Br)s2)cc1	i	26µM*	i	-1%	?
Cc1cc(C(C)(C)C)cc(CN2CCN(S(=O)(=O)c3cccs3)CC2)c1O	i	·	i	·	·
CCOc1ccc(/C=C2\SC(=S)NC2=O)cc1OC	i	39%	i	-2%	1%
CCc1noc(C)c1C(=O)NCCN1C(=O)S/C(=C\c2ccccc2F)C1=O	i	·	i	·	·
COc1ccc(NC(=O)[C@@H]2CC=C[C@@H]3CCN(Cc4ccc(Cl)c(Cl)c4)C(=O)[C@@H]32)cc1	23µM*!	·	?	?	-31%
COc1ccccc1CC(=O)Nc1ccc2nc(C)sc2c1	?	?	i	·	-5%
COc1ccc(CN2CCN(C(c3ccc(F)cc3)c3ccc(F)cc3)CC2)c(OC)c1OC	18µM*	·	?	17%	21µM*
CCOc1ccc(CCNC(=O)c2oc(=O)c3ccccc3c2-c2ccc(C)cc2)cc1OCC	i	·	i	·	·
CSc1ccccc1C(=O)OCC(=O)NC1CCCCCCC1	i	·	i	·	·
Cc1cc(C(=O)CN2C(=O)C(=O)N(Cc3ccccc3)C2=O)c(C)n1-c1ccccc1F	i	6%	i	9%	?
Cc1c(C(=O)NCc2cccnc2)oc2ccc(S(=O)(=O)N3CCCCCC3)cc12	5.2µM*	18µM*	?	-2%	1%
CCN1CCN(S(=O)(=O)c2ccc(Cl)c(C(=O)Nc3ccccc3N3CCCCC3)c2)CC1	i	0%	?	?	?
Cc1ccc(CONC(=O)c2ccc(OC(F)F)cc2)cc1	i	?	i	-12%	-1%
CCc1ccc(NC(=O)CSc2ccc(-c3ccccn3)nn2)cc1	i	?	?	12%	12µM*
CCOC(=O)c1ccc(CC2S/C(=C(\C#N)C(C)=O)NC2=O)cc1 (stereo not drawn)	i	?	?	-2%	?
COc1ccc(C(c2nnnn2C2CCCC2)N2CCc3ccccc3C2)cc1OC (stereo not drawn)	?	-20%	i	3%	10%
O=C(CSc1cn(CCNC(=O)c2cccc(C(F)(F)F)c2)c2ccccc12)Nc1ccc2c(c1)OCCO2	i	·	?	·	·
CC(Nc1nc(-c2ccccc2O)nc2ccccc12)c1ccccc1 (stereo not drawn)	i	?	i	?	21µM*
O=S(=O)(c1ccc2ccccc2c1)N1CCN(C2CCN(Cc3ccccc3)CC2)CC1	7.3µM*	-29%	i	-4%	1%
COc1ccccc1NS(=O)(=O)c1cc(NC(=O)COc2ccccc2F)ccc1N1CCOCC1	4.6µM*	-4%	i	0%	0%
Cc1ccc(CN2C(=O)N/C(=C/c3ccc(-c4ccc(C(=O)O)cc4)o3)C2=O)cc1	i	-3%	i	4.6µM*	8.2µM*
Cc1ccc2cccc(OCCCOc3ccccc3F)c2n1	i	2%	i	?	13µM*
N#Cc1cccc(NS(=O)(=O)c2ccccc2Cl)c1	?	16%	i	6%	?
